These entries were drawn from the full list.
aSyn 5UTR act: Activators via SNCA 5'UTR binding, MLPCN | alpha-synuclein 5'UTR reporter, activators screen | activity score, % (tested at 7.5 µM), hits read low | actives 7.1% (n = 300,000) | AID 1814; in the data active = activity score below about -60%
An asterisk follows results filed as active.

SMILES	aSyn 5UTR act
CCOc1ccc(C(=O)Nc2nnc(S(=O)(=O)N(C)Cc3ccco3)s2)cc1	-138.7*
COc1ccc(-n2nc3c(c2NC(=O)COc2ccccc2)CS(=O)(=O)C3)cc1	-75.9*
CCOC(=O)c1sc2nc(NC(=O)C3CC3)sc2c1C	-201.3*
O=C(Nc1ccc2c(c1)CCC2)c1cccc(OC(F)F)c1	-125.6*
Oc1ccc(-c2csc(-c3ccccc3)n2)cc1O	-224.5*
N#C/C(=C(/O)CSc1ccccn1)c1nc2ccccc2s1	-62.2*
COc1ccc(/C=C2\CCc3ccccc3C2=O)cc1CN1CCOCC1	62.5
Nc1nc2ccccc2n1/N=C/c1ccc2c(c1)OCO2	-192.1*
CC(C)CC(=O)Nc1ccc2c(c1)oc1ccccc12	-227.4*
Fc1ccccc1Nc1nc2ccccc2n2nnnc12	-146.1*
Cc1nc(N)sc1N=Nc1ccccc1C(F)(F)F	-184.2*
O=C(Nc1ccc(-n2ccc(C(F)(F)F)n2)cc1)c1cccs1	-175.6*
O=C(Nc1ccccc1)N1CCCC2CCCCC21 (stereo unspecified)	-125.0*
Fc1ccc(-n2nnc(-c3cnc4ccccc4c3)n2)cc1	93.8
COc1ccccc1-c1nnc2n1N=C(c1ccc(O)c(O)c1)CS2	97.0
CC1CC(C)CN(S(=O)(=O)c2ccc(C(=O)NCCCn3ccnc3)cc2)C1 (stereo unspecified)	98.1
COc1cc2cccc(OC)c(=O)c2c(O)c1OC	-70.3*
O=C(Nc1ccccc1)Nc1ccc(Br)cc1F	-163.1*
COc1ccc(-c2nc(NC(=O)Cn3c(=O)oc4ccccc43)sc2C)cc1	-69.9*
Cc1ccccc1N(CC(=O)NC1CCCC1)C(=O)c1csnn1	-146.0*
COc1cccc(-c2cc(C(=O)N3CCCc4ccccc43)no2)c1	-125.8*
CCc1nnc(NC(=O)c2ccc(-c3ccccc3F)o2)s1	-65.0*
O=C(Cc1ccccc1[N+](=O)[O-])N1CCc2ccccc2C1	-103.4*
O=C(CSc1nccn1-c1ccc(F)cc1)Nc1ccc2c(c1)OCO2	-65.3*
O=C(CSc1nnc(-c2ccccc2Cl)o1)N1CCOCC1	-124.1*
SMILES	aSyn 5UTR act
Cc1ccc2nc(N/N=C/c3ccco3)cc(C)c2c1	-185.5*
COc1ccc(/C=C/C2=NNC(=O)CC2)cc1	59.6
COc1ccc(/C(C)=N/Nc2ncc(Cl)cc2Cl)c(O)c1	-92.0*
CCCCc1ccc(Nc2ncccc2C#N)cc1	-86.6*
Nc1c(N=Nc2ccccc2F)c(=O)[nH]n1-c1ccccc1	-125.3*
CCc1nnc(NC(=O)c2ccc(NC(=O)C(C)C)cc2)s1	-100.6*
O=C(CCS(=O)(=O)c1ccc(Br)cc1)Nc1ccc2c(c1)OCO2	-64.1*
Brc1c(-c2ccccc2)nc2n1Cc1ccccc1-2	-145.8*
Cc1ccc(/C=C/C(=O)NCc2cccs2)cc1	-68.5*
OCc1ccccc1OCCOc1ccc(Cl)c2cccnc12	-94.8*
Cc1ccc(C(=O)Nc2cc3c(cc2Cl)OCCCO3)cc1	-144.9*
O=C(c1ccc2oc(CCc3ccccc3)nc2c1)N1CC[C@H](O)C1	-134.1*
N#C/C(=C\C1CC=CCC1)c1nc2ccccc2[nH]1 (stereo unspecified)	-65.6*
c1ccc(CSc2nnnn2-c2ccc3c(c2)OCCO3)nc1	-70.7*
c1ccc(-n2nc3c(ccc4cnnc43)[nH]2)cc1	-128.7*
CC(=O)Nc1sc(NC(=O)c2ccc(Cl)cc2)nc1-c1cccs1	-72.9*
C(=C\c1ccccn1)/c1cccnc1	-75.6*
O=C(Nc1ccc(Br)cc1)C1Cc2ccccc2O/C1=N\O (stereo unspecified)	-158.1*
CC(=O)c1c(C)[nH]c(C(=O)OCc2ccc(Br)cc2)c1C	-74.4*
COc1ccccc1C(=O)Oc1ccccc1C(=O)Nc1ccccc1	-162.9*
CN1CCN(c2ccc(NC(=O)c3ccc(Cl)cc3Cl)cc2)CC1	-135.7*
CCOC(=O)N/N=C/c1ccc(N(CC)CC)cc1O	-432.2*
COc1ccc2c(c1)[nH]c1c(=O)n(/N=C/C3C(C)C=C(C)CC3C)c(=O)[nH]c12 (stereo unspecified)	57.5
Cc1cccc(C(=O)Nc2ccc(C(=O)N3CCCCC3C)cc2)c1 (stereo unspecified)	-84.0*
CO/C([O-])=N/c1c[n+](-c2ccc(C)cc2)no1	-61.5*
SMILES	aSyn 5UTR act
CCCCc1nc2cc(C(=O)N(C)C3CCOCC3)ccc2o1	-164.7*
COc1cccc(/C=C/C(=O)OCC(=O)N2c3ccccc3NC(=O)C2(C)C)c1	-69.8*
Cn1cc(C(=O)Nc2ccccn2)c(=O)c2ccccc21	-113.7*
CN(C)c1ccc(CNc2ncc(Br)cc2Br)cc1	-98.3*
Cc1csc2ncc(C(=O)Nc3cccc(C(F)(F)F)c3)c(=O)n12	-127.9*
Cc1ccccc1-c1nc2cc(N)ccc2o1	-123.0*
CCCCCc1ccc(-c2cn(Cc3ccc(C(=O)c4ccccc4)cc3)nn2)cc1	-138.1*
CNc1oc(/C=C/c2cccc(OC)c2)nc1C#N	-179.7*
O=C(Nc1ccccn1)c1ccc(S(=O)(=O)N2CCCCC2)cc1	-121.0*
C/C(=N\NC(=O)c1ccc(CSc2nncn2C)cc1)c1cccs1	-62.1*
Cc1nc2c(ccc3nc(NC(=O)c4ccc5c(c4)OCCO5)sc32)s1	-116.6*
CCOC(=O)c1c(C)[nH]c(C(=O)CSc2nccc(C)n2)c1C	-128.7*
Cc1cc(NC(=O)CCC2CCCC2)no1	-65.2*
C(=N\Nc1nc2ccccc2[nH]1)/c1cccs1	-171.9*
O=C(Nc1cc2nn(-c3ccccc3)nc2cc1Cl)c1ccco1	-128.8*
COC(=O)c1ccc(N2CCC(C)CC2)c(N)c1	-99.5*
COc1ccc2c(c1)CCc1c(C(=O)NCc3ccco3)noc1-2	-120.2*
NC(=O)c1ccccc1NC(=O)/C=C/c1c(Cl)cccc1Cl	-188.9*
COc1ccc(COc2cccnc2N)cc1	-90.5*
CCCc1c(C(=O)N/N=C/c2ccc(OCc3ccccc3)c(OC)c2)nnn1-c1nonc1N	-147.9*
Cn1c(=O)[nH]c2cc3ccccc3cc21	61.9
C=CCN(c1ccc(C(=O)NCCc2ccccc2)cc1)S(C)(=O)=O	-108.9*
C#CCSc1nnc(-c2ccc([N+](=O)[O-])cc2)o1	-150.8*
Cc1ccc(-c2cc(N)n(-c3ccc(C)cc3)n2)cc1	-123.7*
CCCCCCCCCCOC(=O)Cn1c(COc2cccc(C)c2)[n+](C)c2ccccc21	64.8
SMILES	aSyn 5UTR act
O=C(COc1ccc(/C=N/NC(=O)c2cc3ccccc3o2)cc1Br)Nc1ccccc1	116.3
Cn1cccc1-c1nc2ccccc2[nH]1	-114.1*
COc1cc(CNc2ccc3[nH]c(=O)[nH]c3c2)ccc1OCc1ccc(F)cc1	-91.2*
COc1ccc2c(c1)S/C(=C\C(=O)c1ccncc1)N2C	-165.2*
Cc1ccc(C(=O)NCc2ccc3c(c2)CCO3)cc1C	-96.3*
CC(=O)N1N=C(c2ccc(C)cc2)OC1c1ccc(C(C)C)cc1 (stereo unspecified)	-181.7*
NNc1ccc(Cl)c(C(=O)O)c1	-180.0*
COc1ccccc1Nc1ncc(-c2cccs2)s1	-176.6*
COc1ccc2c(COC(=O)c3n[nH]c4ccccc34)cc(=O)oc2c1	-180.4*
Cc1cc(NC(=O)c2ccc(Cl)cc2)no1	-106.8*
CCOc1ccc(-n2c(SCC(=O)Nc3nccs3)nc3c(c2=O)SCC3)cc1	57.3
C/C(=N\Nc1ccccn1)c1cccs1	-147.9*
NC(=O)COc1ccc(-c2noc(COc3ccccc3[N+](=O)[O-])n2)cc1	-83.8*
CC(=O)c1ccc(-c2ccc(C(=O)N3CCN(c4ccc(F)cc4)CC3)o2)cc1	-73.4*
O=C(Nc1nnc(-c2cccs2)s1)C1CC1	-89.2*
CCN1C(=O)C(=Cc2cccc(OC)c2Oc2ccc([N+](=O)[O-])cc2[N+](=O)[O-])SC1=S	80.3

Screening data as filed in PubChem.
